{
  "source": "PubChem BioAssay AID1042",
  "about": "(National Center for Advancing Translational Sciences (NCATS), 2008)",
  "test": "CDH13 Derepression/Induction Secondary Assay for qHTS Assay for Epigenetic Modulators",
  "settings": "H358 cells, CDH13 mRNA qPCR, 72 h; active compounds read high",
  "description": "NIH Molecular Libraries Screening Centers Network [MLSCN] NIH Chemical Genomics Center [NCGC] MLSCN Grant: 1 X01 MH079860-01 Assay Provider: Elisabeth D. Martinez, University of Texas SW Medical Center NCGC Assay Overview: This secondary assay characterizes selected actives identified in the qHTS of the Locus Derepression (LDR) assay (PubChem AID 597). The LDR assay detects the derepression of a GFP reporter that is stably integrated in a region of the genome of murine c127i mammary cells that is presumably silenced. Compounds that cause derepression of the locus to express GFP are identified by enumerating GFP positive cells using a laser-scanning microplate cytometer. Selected LDR actives were assayed for the induction of CDH13 gene expression, a gene silenced by methylation of its promoter. […]\nNCGC Assay Protocol Summary Exponentially growing H358 non-small cell lung cancer cells were treated daily with fresh media containing the indicated concentrations of compounds for 72 hr. Cellular RNA was extracted, quantified, DNAse treated and reverse transcribed. The resulting cDNA was amplified in TaqMan real time quantitative PCR assays (Applied Biosystems) containing validated primers specific for CDH13 (Hs00169908.m1). […] Gene expression was measured by fold-induction over control DMSO-treated samples (36-37 average cycle time). […]",
  "note": "Records with an inconclusive call do not appear. Unmarked numbers belong to inactive results.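 Rule for the calls: active = raised CDH13 expression over DMSO controls, judged by fold change in triplicate runs, no set cutoff; inconclusive = doubtful CDH13 rise, criteria not stated; inactive = no rise, falls in expression ignored.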",
  "data": [
    {"molecule": "CN1CSC(=S)N(C)C1", "values": [
      {"measurement": "fold change", "result": 1}
    ]}
  ]
}
